Measured values taken from PubChem BioAssay (EPA / NIEHS).
Calls of active or inactive are those of the source. Rule for the calls: active = hit-call score of the fitted dose curve at least 0.9, where 1 is the maximum; inactive = score below 0.9.

What was measured:
Settings in all cases: mRNA level, 48 h; actives raise or lower the signal
[1] = read-out: ATP-citrate lyase (ACLY), ACLY (gene 47); test: LTEA_HepaRG_ACLY: Life Technologies and Expression Analysis (LTEA) Assay for ATP-citrate lyase (ACLY) using HepaRG (AID 2283466)
Summary of the method: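 HepaRG, 48 h exposure, 8-pt half-log dilutions (top 100 uM), 0.5% DMSO. Readout: ACLY mRNA, TaqMan qRT-PCR, housekeeping-normalized (ACTB/GAPDH/POLR2A). Bidirectional curve fit vs DMSO.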

[2] = read-out: Peroxisomal acyl-coenzyme A oxidase 1 (ACOX1) gene, ACOX1 (gene 51); test: LTEA_HepaRG_ACOX1: Life Technologies and Expression Analysis (LTEA) Assay for Peroxisomal acyl-coenzyme A oxidase 1 (ACOX1) gene using HepaRG (AID 2283467)
Summary of the method: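 Measured by qRT-PCR against three housekeeping genes: ACOX1 transcript change in human HepaRG cells after 48 h dosing. Concentrations ran up to 100 uM in half-log steps. Curves were fitted bidirectionally relative to 0.5% DMSO.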

[3] = read-out: Alkaline Phosphatase, Placental (ALPP) gene, ALPP (gene 250); test: LTEA_HepaRG_ALPP: Life Technologies and Expression Analysis (LTEA) Assay for Alkaline Phosphatase, Placental (ALPP) gene using HepaRG (AID 2283468);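 note: differentiated human HepaRG liver cells in serum-free induction medium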
Summary of the method: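 qRT-PCR readout of ALPP mRNA (Fluidigm TaqMan), normalized to ACTB/GAPDH/POLR2A, after 48 h chemical exposure of HepaRG cells; 8-point half-log series, top 100 uM, 0.5% DMSO vehicle. Bidirectional curve fit versus DMSO baseline.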

[4] = read-out: Bcl-2 (BAD) gene, BAD (gene 572); test: LTEA_HepaRG_BAD: Life Technologies and Expression Analysis (LTEA) Assay for Bcl-2 (BAD) gene using HepaRG (AID 2283469)
Summary of the method: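 BAD transcript change, measured by qRT-PCR against three housekeeping genes and fitted in both directions relative to 0.5% DMSO, after 48 h chemical treatment of human HepaRG liver cells at concentrations up to 100 uM.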

[5] = read-out: Bcl-2 (BAX) gene, BAX (gene 581); test: LTEA_HepaRG_BAX: Life Technologies and Expression Analysis (LTEA) Assay for Bcl-2 (BAX) gene using HepaRG (AID 2283470)
Summary of the method: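 HepaRG (human liver), 48 h exposure, duplicate wells. 8-pt curve, half-log from 100 uM, 0.5% DMSO. BAX transcript by TaqMan qRT-PCR; ACTB/GAPDH/POLR2A normalization; gain or loss vs DMSO baseline.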

[6] = read-out: adenosine kinase (ADK) gene, ADK (gene 132); test: LTEA_HepaRG_ADK: Life Technologies and Expression Analysis (LTEA) Assay for adenosine kinase (ADK) gene using HepaRG (AID 2283471)
Summary of the method: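 Differentiated HepaRG cells dosed 48 h in serum-free induction medium, 0.5% DMSO vehicle, eight half-log concentrations from 100 uM, in duplicate. ADK mRNA by TaqMan qRT-PCR normalised to ACTB, GAPDH, POLR2A; bidirectional fit versus DMSO.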

[7] = read-out: Alpha-fetoprotein (AFP) gene, AFP (gene 174); test: LTEA_HepaRG_AFP: Life Technologies and Expression Analysis (LTEA) Assay for Alpha-fetoprotein (AFP) gene using HepaRG (AID 2283472)
Summary of the method: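 HepaRG, single lot; 48 h post-plating -> serum-free induction medium; cpd 8-pt, 100 uM top, half-log, 0.5% DMSO, duplicate, 48 h. RNA -> qRT-PCR AFP, norm ACTB/GAPDH/POLR2A. Bidirectional fit vs DMSO.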

BCL2L11 (gene 10018) = test: LTEA_HepaRG_BCL2L11: Life Technologies and Expression Analysis (LTEA) Assay for Bcl-2 (BCL2L11) gene using HepaRG (AID 2283473)
Summary of the method: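 HepaRG, 48 h exposure, 8-pt half-log series from 100 uM in 0.5% DMSO, duplicates; qRT-PCR (Fluidigm TaqMan) for BCL2L11, housekeeping-normalized; bidirectional curve fit relative to DMSO baseline.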

[8] = read-out: Apolipoprotein A-V (APOA5) gene, APOA5 (gene 116519); test: LTEA_HepaRG_APOA5: Life Technologies and Expression Analysis (LTEA) Assay for Apolipoprotein A-V (APOA5) gene using HepaRG (AID 2283474)
Summary of the method: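 HepaRG, 48 h chemical exposure in serum-free induction medium, 8-pt half-log series (top 100 uM), 0.5% DMSO vehicle, duplicates. Readout: APOA5 mRNA by qRT-PCR, housekeeping-normalized; bidirectional fit vs DMSO baseline.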

[9] = read-out: Apoptosis regulator Bcl-2 (Homo sapiens) (UniProt P10415); test: LTEA_HepaRG_BCL2: Life Technologies and Expression Analysis (LTEA) Assay for Bcl-2 gene using HepaRG (AID 2283475)
Summary of the method: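 HepaRG, plated 48 h then switched to serum-free induction medium; dosed 48 h, 8 conc. (max 100 uM, half-log steps), duplicate, 0.5% DMSO. Lysis in RLT, RNA isolated, TaqMan qRT-PCR for BCL2; ACTB/GAPDH/POLR2A normalisation; bidirectional fit vs DMSO.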

[10] = read-out: Bcl-2 (BID) gene, BID (gene 637); test: LTEA_HepaRG_BID: Life Technologies and Expression Analysis (LTEA) Assay for Bcl-2 (BID) gene using HepaRG (AID 2283476)
Summary of the method: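 Transcript levels of BID, measured by qRT-PCR and normalized to three housekeeping genes, were fitted bidirectionally against DMSO controls. Cells were HepaRG, dosed 48 h at up to 100 uM.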

Caspase-3 (Homo sapiens) = Caspase-3 (Homo sapiens) (UniProt P42574); test: LTEA_HepaRG_CASP3: Life Technologies and Expression Analysis (LTEA) Assay for cysteine-aspartic acid protease (CASP3) using HepaRG (AID 2283477)
Summary of the method: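 HepaRG, 48 h exposure, 8 conc. (top 100 uM, half-log steps, duplicate), 0.5% DMSO vehicle; qRT-PCR of CASP3 transcript, housekeeping-normalised (ACTB/GAPDH/POLR2A); bidirectional curve fit vs DMSO baseline.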

[11] = read-out: Cytochrome P450 (CYP24A1), CYP24A1 (gene 1591); test: LTEA_HepaRG_CYP24A1: Life Technologies and Expression Analysis (LTEA) Assay for Cytochrome P450 (CYP24A1) using HepaRG (AID 2283478)
Summary of the method: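 qRT-PCR read-out: CYP24A1 transcript levels normalized to three housekeeping genes, bidirectional curve fits against 0.5% DMSO baseline. Human HepaRG cells treated 48 h with chemicals at eight concentrations from 100 uM in half-log steps.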

[12] = read-out: Cytochrome P450 (CYP1A2), CYP1A2 (gene 1544); test: LTEA_HepaRG_CYP1A2: Life Technologies and Expression Analysis (LTEA) Assay for Cytochrome P450 (CYP1A2) using HepaRG (AID 2283479)
Summary of the method: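 HepaRG, 48 h exposure, top 100 uM, half-log 8-pt, 0.5% DMSO vehicle, duplicates. Readout: TaqMan qRT-PCR of CYP1A2 mRNA, housekeeping-normalized (ACTB/GAPDH/POLR2A). Gain/loss fit relative to DMSO baseline.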

[13] = read-out: cysteine-aspartic acid protease (CASP8), CASP8 (gene 841); test: LTEA_HepaRG_CASP8: Life Technologies and Expression Analysis (LTEA) Assay for cysteine-aspartic acid protease (CASP8) using HepaRG (AID 2283480)
Summary of the method: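 HepaRG, 48 h exposure, duplicate wells; 8 conc, half-log from 100 uM, 0.5% DMSO. Serum-free induction medium. CASP8 mRNA by TaqMan qRT-PCR, norm. ACTB/GAPDH/POLR2A; gain/loss fitted vs DMSO.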

[14] = read-out: Cytochrome P450 (CYP2B6), CYP2B6 (gene 1555); test: LTEA_HepaRG_CYP2B6: Life Technologies and Expression Analysis (LTEA) Assay for Cytochrome P450 (CYP2B6) using HepaRG (AID 2283481)
Summary of the method: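 Read-out is CYP2B6 mRNA by TaqMan qRT-PCR, normalized to three housekeeping genes and fitted bidirectionally against 0.5% DMSO baseline. Human HepaRG cells received test chemicals for 48 h, top concentration 100 uM, half-log dilutions.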

[15] = read-out: Cytochrome P450 2C19 (Homo sapiens) (UniProt P33261); test: LTEA_HepaRG_CYP2C19: Life Technologies and Expression Analysis (LTEA) Assay for CYP2C19 using HepaRG (AID 2283482)
Summary of the method: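 HepaRG, 48 h chemical exposure, 8-pt half-log series from 100 uM in 0.5% DMSO, duplicates. Readout: CYP2C19 mRNA by TaqMan qRT-PCR, housekeeping-normalized. Bidirectional fit vs DMSO baseline; phenobarbital 1mM as induction control.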

CYP2C8 (gene 1558) = test: LTEA_HepaRG_CYP2C8: Life Technologies and Expression Analysis (LTEA) Assay for CYP2C8 using HepaRG (AID 2283483)
Summary of the method: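 CYP2C8 mRNA induction or loss, by qRT-PCR normalized to ACTB/GAPDH/POLR2A, is read in HepaRG cells after 48 h treatment. Concentrations run from 100 uM down in half-log dilutions, with 0.5% DMSO as vehicle and baseline.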

CYP2C9 (gene 1559) = test: LTEA_HepaRG_CYP2C9: Life Technologies and Expression Analysis (LTEA) Assay for CYP2C9 using HepaRG (AID 2283484)
Summary of the method: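 Cells plated 48 h, switched to serum-free induction medium, then treated in duplicate for 48 h at eight concentrations (max 100 uM, 0.5% DMSO). RNA then analysed by qRT-PCR for CYP2C9; curves fitted in both directions relative to DMSO.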

CYP2E1 (gene 1571) = test: LTEA_HepaRG_CYP2E1: Life Technologies and Expression Analysis (LTEA) Assay for CYP2E1 using HepaRG (AID 2283485)
Summary of the method: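 Human liver line HepaRG, plated 48 h, then serum-free induction medium + chemical x 48 h; 8-pt CRC from 100 uM, half-log, 0.5% DMSO, n=2. Readout: CYP2E1 mRNA qRT-PCR vs ACTB/GAPDH/POLR2A; bidirectional fit vs DMSO.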

Measured: AC50

Sequence of Apoptosis regulator Bcl-2 (Homo sapiens) (P10415 whole entry, looked up): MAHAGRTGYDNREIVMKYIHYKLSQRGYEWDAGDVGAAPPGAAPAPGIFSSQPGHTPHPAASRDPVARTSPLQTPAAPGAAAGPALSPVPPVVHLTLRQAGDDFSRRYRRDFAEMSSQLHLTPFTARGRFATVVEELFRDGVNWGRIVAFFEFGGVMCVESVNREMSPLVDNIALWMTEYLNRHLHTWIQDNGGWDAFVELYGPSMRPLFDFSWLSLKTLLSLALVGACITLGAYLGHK
Sequence of Cytochrome P450 2C19 (Homo sapiens) (P33261 whole entry, looked up): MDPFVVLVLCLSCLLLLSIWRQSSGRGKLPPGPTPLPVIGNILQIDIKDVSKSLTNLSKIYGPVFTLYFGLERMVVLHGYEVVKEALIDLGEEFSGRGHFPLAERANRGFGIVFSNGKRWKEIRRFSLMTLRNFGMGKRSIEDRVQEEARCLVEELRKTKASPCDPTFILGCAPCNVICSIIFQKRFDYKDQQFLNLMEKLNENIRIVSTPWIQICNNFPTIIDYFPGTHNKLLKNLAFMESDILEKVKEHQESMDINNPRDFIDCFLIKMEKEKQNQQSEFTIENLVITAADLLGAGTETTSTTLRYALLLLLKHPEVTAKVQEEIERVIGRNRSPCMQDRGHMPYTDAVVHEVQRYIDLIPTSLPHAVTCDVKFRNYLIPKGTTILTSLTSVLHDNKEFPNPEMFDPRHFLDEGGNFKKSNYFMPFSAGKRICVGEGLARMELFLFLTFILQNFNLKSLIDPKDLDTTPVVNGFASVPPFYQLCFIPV
Sequence of Caspase-3 (Homo sapiens) (P42574 whole entry, looked up): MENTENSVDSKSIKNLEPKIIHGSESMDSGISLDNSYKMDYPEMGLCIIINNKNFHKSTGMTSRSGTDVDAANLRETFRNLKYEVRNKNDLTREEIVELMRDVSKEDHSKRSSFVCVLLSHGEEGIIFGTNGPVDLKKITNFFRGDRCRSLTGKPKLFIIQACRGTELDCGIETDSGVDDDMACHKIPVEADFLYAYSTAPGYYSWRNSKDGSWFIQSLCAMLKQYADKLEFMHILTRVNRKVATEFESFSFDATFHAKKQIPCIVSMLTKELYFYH

COc1ccc2cc(S(=O)(=O)N[C@H](CC(=O)N[C@H](Cc3ccc(CN4[C@H](C)CCC[C@@H]4C)cc3)C(=O)N(C)C(C)C)c3ccc4c(c3)OCO4)ccc2c1
inactive: [1] | [4] | [7] | [8] | [9] | [11] | CYP2C8 (gene 1558)
active: [2] 20.3 µM | [3] 0.741 µM | [5] 81.8 µM | [6] 13.3 µM | BCL2L11 (gene 10018) 84.9 µM | [10] 21.6 µM | Caspase-3 (Homo sapiens) 19.4 µM | [12] 7.93 µM | [13] 25.1 µM | [14] 11.5 µM | [15] 23.7 µM | CYP2C9 (gene 1559) 11.9 µM | CYP2E1 (gene 1571) 29.7 µM

COc1cccc([C@H](O)C2CCN(CCc3ccc(F)cc3)CC2)c1OC
inactive: [2] | [4] | [5] | [6] | [7] | BCL2L11 (gene 10018) | [8] | [9] | [10] | Caspase-3 (Homo sapiens) | [11] | [13] | CYP2C8 (gene 1558) | CYP2C9 (gene 1559)
active: [1] 80.7 µM | [12] 58.9 µM | [14] 13.9 µM | [15] 50 µM | CYP2E1 (gene 1571) 16.7 µM
